Hit rate of the full screen: of about 96,000 compounds, about 100 (0.1%) were called active. The sample holds actives, similar compounds and a random draw of the others, so the mix is not that of the screen. Entries with a potency or affinity are not part of this list. Values without a mark were called inactive.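 Rule for the calls: active = displacement above 50% at 20 µM plus a fluorescence interference ratio under 1.5; inactive = the rest.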
Molecular target: Bcl-2-like protein 10 (Homo sapiens) (UniProt Q9HD36)
Assay: Bcl-B/TR3 peptide binding disruption – biochemical, fluorescence polarization, FITC-TR3 peptide, selectivity assay for Bfl-1 inhibitor project, primary screen (AID 748);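 note: plate controls were wells without compound for no effect and wells lacking Bcl-B protein for full effect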
Conditions: FP displacement of FITC-TR3 peptide from Bcl-B; at 20 µM; active compounds read high

| Compound | displacement |
| --- | --- |
| Cc1cc(Cl)cc(Cl)c1OCC(=O)NCc1ccco1 | -20.9% |
| CCOC(=O)c1ccc(NC(=O)CSc2nnc(CNC(=O)c3ccccc3F)o2)cc1 | 0% |
| Cc1ccc2cc(C3C(C#N)=C(N)Oc4c3ccc3cccnc43)c(=O)[nH]c2c1 (stereo unspecified) | 5.4% |
| CCCCC(=O)Nc1cccc(NC(=O)CC)c1 | -6.1% |
| C/C(N)=C(/C#N)C(=O)CSc1nnc(Nc2cccc(C)c2C)s1 | -1.5% |
| O=C(OCC(=O)N1CCN(C(=O)c2ccco2)CC1)c1cc(-c2ccccc2)nc2ccccc12 | -78.6% |
| Cc1ccc(O)c(C(=O)c2cnn(-c3ccccc3)c2)c1 | -8.5% |
| CCOC(=O)c1snc(-c2ccc(F)cc2)c1N | -3.1% |
| O=C(CNC(=O)c1ccco1)OCc1cccc(Cl)c1 | -8.6% |
| O=C(Oc1ccc(-c2cn3c(n2)SCC3)cc1)c1ccccc1 | -5.6% |
| CC1CCN(C(=O)c2ccc3c(c2NCCO)C(=O)c2ccccc2C3=O)CC1 | 27.9% |
| CCOC(=O)c1sc(/N=C/N(C)C)c(C(=O)OCC)c1C | -16.8% |
| COc1cc(C(=O)NC2CC3CCCC(C2)N3CC(=O)Nc2ccccc2)cc(OC)c1OC (stereo unspecified) | -5.3% |
| CCN(CC)c1ccc(C(=O)OCc2cc(=O)oc3cc(O)ccc23)cc1 | 0% |
| CCn1c(SC)nc2c(c1=O)SC(C)C2 (stereo unspecified) | -13.3% |
| CCOC(=O)c1nn(-c2ccccc2)c(=O)c2c(N)scc12 | -1.6% |
| Cc1cc(C(F)F)n2ncc(C(=O)N3CCC(C(N)=O)CC3)c2n1 | 10.5% |
| CCOC(=O)c1nc2sc3c(c2c(=O)[nH]1)CCCC3 | -2.6% |
| Cc1sc2nc(SCc3nc4ccccc4[nH]3)n(Cc3ccco3)c(=O)c2c1C | -8.7% |
| Cc1c(N(C(=O)c2cc(=O)[nH]c3ccccc23)C(C)C)c(=O)n(-c2ccccc2)n1C | -10% |
| COc1cc(NC(=O)C2CCCCC2)c2ncccc2c1 | -2.9% |
| CCCCC(=O)Nc1ccc(NC(=O)CCCC)nc1 | -8.6% |
| CCC(=O)c1cc(-c2nc3ccccc3n2C)n(C)c1 | 3.7% |
| COc1ccc(CC(=O)OCC(=O)Nc2ncc(Cl)cc2Cl)cc1 | 41.3% |
| Cc1cc(C)nc(Nc2ccc(C(=O)O)cc2)n1 | 1.7% |
| NC(=O)C1c2ccccc2CSc2ccccc21 (stereo unspecified) | -22.4% |

| Compound | displacement |
| --- | --- |
| Oc1ccc(C2=Nn3c(nnc3-c3ccco3)SC2)cc1O | 56.6% (active) |
| Cc1cccc(NC(=O)c2cc(-c3ccco3)nc3ccccc23)n1 | 41.4% |
| O=C(O)c1cccc(N2CCCC2)c1 | -2.4% |
| Cc1nnc(NC(=O)COc2ccccc2)s1 | -16.7% |
| Cc1cccc(C)c1NC(=O)CSc1nnc(-c2ccco2)c(-c2ccco2)n1 | -4.1% |
| CN(C)S(=O)(=O)N(Cc1ccc(Br)cc1)c1ccccc1 | 0% |
| O=C(Nc1ccc2nn(-c3ccccc3)nc2c1)c1ccc2c(c1)OCO2 | -30.3% |
| COc1cccc(Cn2c(-c3cccs3)noc2=O)c1 | -1.2% |
| Cc1cccc(Nc2nc(N)nc(CN3CCN(Cc4ccc5c(c4)OCO5)CC3)n2)c1 | -2.8% |
| CCN(CC)S(=O)(=O)c1cc(C(=O)Nc2ccc(Cl)cn2)ccc1C | -1.9% |
| c1coc(-c2nc3ccccc3nc2-c2ccco2)c1 | 22% |
| O=C(O)c1cc2c([nH]c1=O)CCCC2 | -1% |
| O=C(N/N=C/c1cccc(F)c1)c1cc(-c2ccco2)nc2ccccc12 | 39.5% |
| CCc1ccc2[nH]c(=O)c(C3C(C#N)=C(N)Oc4c3ccc3cccnc43)cc2c1 (stereo unspecified) | -4.7% |
| CN(C)S(=O)(=O)N(CC(=O)NCc1ccccc1)c1ccccc1 | 7.3% |
| CN(C)S(=O)(=O)N(CC(=O)Nc1cccc(F)c1)c1ccccc1 | 9.9% |
| Cc1ccc2oc(-c3cccc(NC(=O)c4ccc(Br)o4)c3)nc2c1 | -23.6% |
| Cc1nnc(SCC(=O)Nc2cccc(C(F)(F)F)c2)n1Cc1ccco1 | 4.7% |
| CC1(C)CC(=O)C2=C(C1)c1c(ccc3ccccc13)NC2c1ccco1 (stereo unspecified) | -4.8% |
| O=C(c1cccnc1)N1CCc2ccccc21 | -1.9% |
| CCOC(=O)c1[nH]c(C)c(/C(O)=C2\C(=O)C(=O)N(CCCN3CCOCC3)C2c2cccnc2)c1C (stereo unspecified) | 5% |
| Cc1ccc(/C=N/NC(=O)c2cccs2)cc1[N+](=O)[O-] | -1.9% |
| CN1CCN(CCCNC(=O)C2CCN(c3nnc(-n4cccc4)s3)CC2)CC1 | 8.6% |
| CCOc1ccc(N2C(=O)CC(N3CCN(C4CCc5ccccc5C4)CC3)C2=O)cc1 (stereo unspecified) | 5.4% |
| CCOC(=O)c1ccc(NC2OC(=O)c3ccccc32)cc1 (stereo unspecified) | -4.1% |
| CC1Cc2nc(SCC(=O)NC3CCCCC3)n(C)c(=O)c2S1 (stereo unspecified) | -2.6% |

| Compound | displacement |
| --- | --- |
| COCC(C)n1c(C)cc(C(=O)COC(=O)c2nc3nc(C)cc(C)n3n2)c1C (stereo unspecified) | 9.9% |
| COC(=O)c1cn(NC(=O)c2cccc(OC)c2)c(=O)c2ccccc12 | 10.2% |
| c1ccc(-c2cn3c(n2)CCc2ccc4cccnc4c2-3)cc1 | -7.4% |
| CCCn1c(C)cc(-c2csc(N)n2)c1C | 10.4% |
| O=C(CSc1nnc2c3ccccc3c3ccccc3c2n1)Nc1ccccc1 | -29.6% |
| CCOc1cc(C(=O)OCC(=O)NCc2ccco2)cc(OCC)c1OCC | 33.3% |
| CCn1nc(C)c(NC(=O)CCSc2nc(-c3ccco3)cc(C(F)(F)F)n2)c1C | -7% |
| CCCN=C(C)c1c(-c2ccccc2)[nH]n(-c2nc3ccccc3s2)c1=O | -6.3% |
| Clc1ccc(CN(Cc2ccccc2)C(c2cccs2)c2nnnn2C2CCCC2)cc1 (stereo unspecified) | -9.7% |
| Cc1ccc(CC(=O)OCCNC(=O)c2cccnc2)cc1 | 1.8% |
| CC(C)CC(=O)Nc1cccc(-c2nc3ccccc3o2)c1 | 5.6% |
| COc1ccccc1-c1nn2c(-c3ccccc3Cl)nnc2s1 | 5.7% |
| O=C(N1CCOCC1)N1CCN(c2nc(-c3ccccc3)cs2)CC1 | -0.8% |
| CCOc1ccc(/C=N/NC(=O)COc2ccccc2-c2ccccc2)cc1 | 9.4% |
| COc1cc(-c2nnc(SCc3cc(=O)oc4cc(C)ccc34)o2)cc(OC)c1OC | -10.8% |
| COc1cccc(C=Nc2ccccc2C(=O)Nc2nccs2)c1OC | -10.6% |
| Cc1nn(-c2ccccc2)c(Cl)c1/C=N/Nc1ccc(S(=O)(=O)Nc2ccccc2C(=O)O)cc1[N+](=O)[O-] | 62.4% (active) |
| CCCn1c(SCC(=O)NCCc2ccc(OC)c(OC)c2)nc2c1c(=O)n(C)c(=O)n2C | -14.2% |
| C=CCn1c(SCc2cc(=O)n3ccsc3n2)nc2scc(C3CC3)c2c1=O | -10.9% |
| NC1=NS(=O)(=O)NC1c1cccc(Cl)c1 (stereo unspecified) | -0.7% |
| CS(=O)(=O)N(CCc1ccccc1)CC(=O)N1CCCCC1 | 0.5% |
| CCS(=O)(=O)N1Cc2ccccc2CC1C(=O)N1CCN(c2ccccc2)CC1 (stereo unspecified) | 27% |
| Cc1cc(C)nc(Nc2ccc(N3CCOCC3)cc2)n1 | 37.9% |
| O=S1(=O)CCC(NS(=O)(=O)c2cccc3cccnc23)C1 (stereo unspecified) | -3.6% |
| Nn1c(SCc2ccccc2)nnc1-c1ccco1 | -4.8% |
| CC1CCCN(c2oc(-c3cccc4ccccc34)nc2C#N)C1 (stereo unspecified) | 6.4% |

| Compound | displacement |
| --- | --- |
| O=C(Cc1cccs1)Nc1nnc(CCc2ccccc2)s1 | -0.1% |
| CC(C)CC(=O)c1c[nH]c(C(=O)NCCCn2ccnc2)c1 | 0% |
| COC(=O)Cc1[nH]n(-c2nc3ccccc3s2)c(=O)c1C(C)=O | -6.8% |
| COc1cc(-c2nnc(SCc3ccccc3Cl)o2)cc(OC)c1OC | -2.8% |
| COc1cc(/C=C(/C#N)c2ccc(C)cc2)ccc1Oc1ccc([N+](=O)[O-])cn1 | -0.7% |
| CC(C)CC(C(=O)Nn1cnnc1)N1C(=O)c2ccccc2C1=O (stereo unspecified) | -8.4% |
| CC1(C)CC(NC(=O)c2coc(=O)c(Br)c2)CC(C)(C)N1 | 6.4% |
| COc1cccc(C(=O)NC2CC3CCCC(C2)N3CC(=O)Nc2ccc(N(C)C)cc2)c1 (stereo unspecified) | 7.7% |
| O=C(CCCN1C(=O)CCC1=O)Nc1ccccc1F | 38.1% |
| CCC(=O)Nc1ccc2nc(SCC(=O)N3CCCC3)sc2c1 | 5.1% |
| Cc1ccc(SCC(=O)Nc2ccc(-c3nnc(-c4ccco4)o3)cc2)cc1 | -9.5% |
| O=[N+]([O-])c1cc(/C=N\Nc2nccs2)ccc1O | 107% (active) |
| Cc1ccc(S(=O)(=O)N2CCOCC2)cc1C(=O)OCC(=O)N1c2ccccc2NC(=O)C1(C)C | 25% |
| C=CCn1c(SCC(=O)Nc2ncc(Cc3cc(Cl)ccc3Cl)s2)nnc1-c1ccncc1 | -3.4% |
| CC(=O)Nc1ccc(S(=O)(=O)NC2=C(N3CCN(c4ccc(F)cc4)CC3)C(=O)c3ccccc3C2=O)cc1 | 30.5% |
| COc1ccc(CN2C(=O)CN(C3CCCCCC3)C(=O)C2c2ccc(F)cc2)cc1 (stereo unspecified) | -2.9% |
| ON=Cc1cccn1-c1ccccc1 | 3.4% |
| COc1ccccc1N1CCN(C(=O)c2ccc(Br)s2)CC1 | -4.4% |
| O=C(O)C(Cc1ccccc1)n1cccc1 (stereo unspecified) | 3.2% |
| CCn1c(SCC(=O)c2ccc(O)c(O)c2)nnc1-c1ccc(C)cc1 | 33% |
| COCCCn1c2nc3ccccc3nc2c2c(=O)n(Cc3ccc(Cl)cc3)cnc21 | -3.8% |
| COC(=O)C1Sc2[nH]c(=O)sc2C2c3ccccc3OC(=O)C12 (stereo unspecified) | 0% |
| Cc1ccc2c(Cl)cc(Cl)c(OCC(=O)NCc3ccco3)c2n1 | 56.5% (active) |

— PubChem BioAssay AID748 (Sanford-Burnham Center for Chemical Genomics, 2007)
